Test results taken from PubChem BioAssay (NCI).
About 79,000 compounds went through this panel and 15% of them were active in at least one assay; those are over-represented in the sample as a whole. Cut-off read from the data, not from the text of the source: active = growth inhibition above about 70%; inactive = the rest.

Legend:
[1] = NCI Yeast Anticancer Drug Screen. Data for the rad50 strain (AID 155);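 note: 0% = growth of vehicle-only cultures of the same strain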; details: S. cerevisiae rad50 strain growth inhibition; at 50.0 µM; active compounds read high
In short: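 Genetically altered yeast (DNA repair pathway); compound treatment; growth inhibition vs vehicle ctrl.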

[2] = NCI Yeast Anticancer Drug Screen. Data for the mec2-1 strain (AID 157); details: S. cerevisiae mec2-1 strain, at 50.0 µM, active compounds read high
In short: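 Readout is yeast growth inhibition, normalised to vehicle-treated controls, in the mec2-1 strain exposed to compound.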

[3] = NCI Yeast Anticancer Drug Screen. Data for the sgs1 mgt1 strain (AID 161);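 note: 0% = growth of cultures given vehicle only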; details: S. cerevisiae sgs1 mgt1 strain, at 50.0 µM, active compounds read high
In short: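 Growth of a repair-deficient yeast mutant was monitored after compound treatment and expressed as inhibition relative to vehicle-treated cultures.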

[4] = NCI Yeast Anticancer Drug Screen. Data for the cln2 rad14 strain (AID 165);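 note: 0% = growth equal to vehicle treated cultures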; details: S. cerevisiae cln2 rad14 strain, at 50.0 µM, active compounds read high
In short: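 Relative to vehicle controls, growth inhibition of compound-treated cln2 rad14 yeast was recorded.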

[5] = NCI Yeast Anticancer Drug Screen. Data for the bub3 strain (AID 167); details: S. cerevisiae bub3 mutant strain, at 50.0 µM, active compounds read high
In short: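 Yeast carrying a defined mutation is treated with each compound, and growth is compared with that of vehicle-exposed cells to give inhibition.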

[6] = NCI Yeast Anticancer Drug Screen. Data for the mlh1 rad18 strain (AID 175); details: S. cerevisiae mlh1 rad18 strain growth inhibition; at 50.0 µM; active compounds read high
In short: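 Test agents were incubated with a yeast strain of defined genotype (DNA damage repair defect). Inhibition of growth was derived by comparison with vehicle-exposed cultures.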

Measured: growth inhibition

CC1(C)CS(=O)(=O)CC(C)(C)C(=N/N)/C1=N\N
inactive: [1] 20.1% | [2] 26.9% | [3] -13.2% | [4] 5.8% | [5] -6.95% | [6] -18.2%

CO/C=C1/CCc2c(ccc3cc(OC)ccc23)C1=O
inactive: [1] -1.5% | [2] -8.75% | [3] 10.5% | [4] -0.8% | [5] 3.2% | [6] -6.55%

NNC(=O)c1ccc[n+](CCc2ccccc2)c1
inactive: [1] -1.25% | [2] -8.55% | [3] -34% | [4] -34% | [5] -30.4% | [6] -5.5%

CC(C)(C#N)CCCS(C)(=O)=O
inactive: [1] -7.75% | [2] -4.35% | [3] -4% | [4] -9.25% | [5] -12.6% | [6] -2.65%

CCC(C)C(C)O (centres undefined)
inactive: [1] -7.05% | [2] -53% | [3] 2.9% | [4] 14.5% | [5] -12.8% | [6] 0.1%

CCOC(=O)C(C)(C)O
inactive: [1] 18.8% | [2] 14% | [3] 1.05% | [4] -35.9% | [5] 9.05% | [6] 19.2%

Cc1cccc(NC(=O)OCCOC(=O)Nc2cccc(C)n2)n1
inactive: [1] -15.1% | [2] -11.6% | [3] -19.4% | [4] -9.25% | [5] -11.1% | [6] -1.15%

C(=C(c1ccccc1)c1ccccc1)=C(c1ccccc1)c1ccccc1
inactive: [1] 30.8% | [2] 12.9% | [3] 24.6% | [4] -15.4% | [5] 4.95% | [6] 32%

O=C(O)CSC(CC(=O)O)C(=O)O (centres undefined)
inactive: [1] 10.3% | [2] -9.4% | [3] 17.7% | [4] 8.85% | [5] 21.6% | [6] 4.25%

CCN(CC)CCNc1cc(OC)c(N)c2cccnc12
inactive: [1] 14.2% | [2] 19.9% | [3] -2.7% | [4] -6.75% | [5] 46.6% | [6] 40.4%

CC(C)C1NC(C(=O)O)C(C)(C)S1 (centres undefined)
inactive: [1] 1.75% | [2] 6.6% | [3] -1.6% | [4] 4.05% | [5] 0.35% | [6] -16.1%

Cc1cc(Cl)cc(CN(Cc2ccccc2)Cc2cc(Cl)cc(C)c2O)c1O
inactive: [1] 1.3% | [2] -3.55% | [3] 18.2% | [4] 25.7% | [5] 2% | [6] -6.8%

CC1c2ccccc2-c2ccccc2N1C(=O)c1cccc(C(=O)N2c3ccccc3-c3ccccc3C2C)n1 (centres undefined)
inactive: [1] 26.3% | [2] 11.6% | [3] -6.75% | [4] -1.9% | [5] -2.1% | [6] 18.1%

CCOC(=O)Nc1cccc(F)c1
inactive: [1] -10.9% | [2] 14.7% | [3] 22.9% | [4] -44.6% | [5] -21.1% | [6] -0.5%

COC(=O)c1cccc(=O)o1
inactive: [1] 2.55% | [2] 0.1% | [3] -18.4% | [4] -79% | [5] -1.2% | [6] 2.15%

COc1ccc2c(c1)-c1cc(OC)ccc1C2c1ccccc1
inactive: [1] -1.1% | [2] -9.15% | [3] -7.6% | [4] -57.5% | [5] 5.15% | [6] -7.25%

COC(=O)C(CC(=O)c1ccc2ccccc2c1)OC (centres undefined)
inactive: [1] -1.85% | [2] -9.1% | [3] 7.2% | [4] -76.7% | [5] 6.35% | [6] -9.55%

Oc1c(CNCc2ccccc2)cc(CNCc2ccccc2)c(O)c1CNCc1ccccc1
inactive: [1] 5.3% | [2] 8.85% | [3] -4.8% | [4] 3.2% | [5] 17.3% | [6] -14.8%

O=c1cc(-c2ccccc2)oc2c(N=Nc3ccccc3)ccc(O)c12
inactive: [1] 33.8% | [2] -14.8% | [3] 22.9% | [4] 25.4% | [5] 22.4% | [6] -11.5%

Cc1ccnc(NCc2ccccn2)c1
inactive: [1] 6.7% | [2] 3.85% | [3] 17.4% | [4] -0.15% | [5] 1.3% | [6] -1.5%

CC(C)CC(C)(O)C(N)=O (centres undefined)
inactive: [1] -5.15% | [2] -7.55% | [3] -29% | [4] -21.8% | [5] 0.35% | [6] -4.95%

CCOC(=O)C1=C(C(=O)c2ccccc2)C(c2ccc(Cl)cc2Cl)C(C(=O)c2ccccc2)=C(C(=O)OCC)N1
inactive: [1] -11.3% | [2] -8.2% | [3] -16.6% | [4] -3.45% | [5] -9% | [6] -1.5%

CCOC(=O)C(CC)(C(=O)OCC)C(C)CC (centres undefined)
inactive: [1] 11.3% | [2] -1.65% | [3] 15.1% | [4] -5.9% | [5] -7.55% | [6] -1.25%

CC(Oc1ccc2ccccc2c1I)C(=O)O (centres undefined)
inactive: [1] 27.9% | [2] 12.8% | [3] 37.8% | [4] 18.6% | [5] 57.4% | [6] 36.8%

CC1(C(=O)O)C(=O)Oc2c1c1ccccc1c1ccccc21 (centres undefined)
inactive: [1] 15.3% | [2] 10.7% | [3] 0.75% | [4] 10.8% | [5] 16.3% | [6] 27.5%

C/C(C=C(C#N)C#N)=C\c1cccc(F)c1
inactive: [1] 55.7% | [2] 28.3% | [3] 50.6% | [4] 48.1% | [5] 17.5% | [6] 53.8%

O=C(O)C1Nc2ccccc2NC1=O (centres undefined)
inactive: [1] 3.55% | [2] -3.15% | [3] -5.5% | [4] -47% | [5] -4.35% | [6] 3.3%

c1ccc(C23c4ccccc4C2c2ccccc23)cc1 (centres undefined)
inactive: [1] 14.3% | [2] 11.9% | [3] 22.2% | [4] 10.2% | [5] 18.3% | [6] 13.9%

CCN(CC)C1C(=O)NC1C#Cc1ccccc1 (centres undefined)
inactive: [1] 19% | [2] 6.5% | [3] 7.05% | [4] 5.95% | [5] 7.6% | [6] 15.6%

Cc1cccc(NC(=O)c2cccc([N+](=O)[O-])c2O)c1C
inactive: [1] 3.1% | [2] 9.05% | [3] 14.2% | [4] 11.8% | [5] -2.7% | [6] -87%

O=C(O)c1ccccc1/C=N\N(CCO)C1=NCCN1
inactive: [1] 21.4% | [2] 13.1% | [3] 13.9% | [4] -25.1% | [5] 2.95% | [6] 19%

Oc1ccc(Cl)c(O)c1
inactive: [1] 30.1% | [2] -0.55% | [3] -3.65% | [4] 0.9% | [5] -6% | [6] 21.7%

Cc1ccccc1NC(=O)CC(=O)n1nc(-c2ccccc2)c(N=Nc2ccc([N+](=O)[O-])cc2)c1-c1ccccc1
inactive: [1] 46.4% | [2] 10.4% | [3] 56% | [4] 30.9% | [5] 52.8% | [6] 42.9%

CC1=CC(=O)CC(C)(C)C1(O)/C=C/C(C)=C/C(=O)O (centres undefined)
inactive: [1] -11.6% | [2] -28.5% | [3] -56% | [4] -37% | [5] -41.7% | [6] 5.1%

CCOC(=O)N1CCN(P(=O)(Nc2ccc3nc(NC(=O)OC)[nH]c3c2)Oc2ccccc2)CC1 (centres undefined)
inactive: [1] -38.5% | [2] -6.9% | [3] 0.55% | [4] -9.4% | [5] -9.65% | [6] -37.1%

COC(=O)c1cc(=O)n(C)[nH]1
inactive: [1] -0.55% | [2] 4.7% | [3] 0.75% | [4] -58.2% | [5] 6.65% | [6] -1.05%

COc1ccccc1/C=N/N1C(=O)C2C3C=CC(O3)C2C1=O (centres undefined)
inactive: [1] 2.35% | [2] 9.8% | [3] 0.1% | [4] 0.15% | [5] 3.45% | [6] 14.5%

COc1ccccc1CCCO
inactive: [1] -1.8% | [2] 1.2% | [3] 1.55% | [4] 11.2% | [5] 10.1% | [6] -3.1%

CCOc1ccc(CN(CCN2CCCCC2)c2ccccn2)cc1
inactive: [1] 26.6% | [2] 9.45% | [3] 23.4% | [4] -7.4% | [5] 11.5% | [6] 24.1%
